Source: PubChem BioAssay
GPR151 ag: activates the human receptor GPR151 | 650,000 tested, 1% active | PathHunter beta-arrestin GPR151 cells, luminescence | AID 1508602 | Q8TDV0 | activation, % at 11.2 µM; in the data active means activation above about 4.9%;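 further: 0% = median of compound wells and 100% = cells with positive control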
TEAD-YAP block: TEAD-YAP interaction inhibition. HEK-TIYL cells, TEAD-Gal4/YAP UAS-luciferase luminescence. inhibition, % at 9.12 µM. 640,000 tested, 1.4% active; in the data active means inhibition above about 32%;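 further: 0% = median of test compound wells and 100% = reference inhibitor wells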
FBW7 activator: activators of human E3 ligase FBW7. Q969H0. AlphaScreen FBW7–phospho-cyclin E peptide binding, activator screen. normalized activity (activation), % at 26.1 µM. 650,000 tested, 0.13% active; in the data active means normalized activity above about 1.9%;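 further: purified mutant Fbw7 with reduced substrate affinity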
Target sequence (Q969H0 whole entry, looked up): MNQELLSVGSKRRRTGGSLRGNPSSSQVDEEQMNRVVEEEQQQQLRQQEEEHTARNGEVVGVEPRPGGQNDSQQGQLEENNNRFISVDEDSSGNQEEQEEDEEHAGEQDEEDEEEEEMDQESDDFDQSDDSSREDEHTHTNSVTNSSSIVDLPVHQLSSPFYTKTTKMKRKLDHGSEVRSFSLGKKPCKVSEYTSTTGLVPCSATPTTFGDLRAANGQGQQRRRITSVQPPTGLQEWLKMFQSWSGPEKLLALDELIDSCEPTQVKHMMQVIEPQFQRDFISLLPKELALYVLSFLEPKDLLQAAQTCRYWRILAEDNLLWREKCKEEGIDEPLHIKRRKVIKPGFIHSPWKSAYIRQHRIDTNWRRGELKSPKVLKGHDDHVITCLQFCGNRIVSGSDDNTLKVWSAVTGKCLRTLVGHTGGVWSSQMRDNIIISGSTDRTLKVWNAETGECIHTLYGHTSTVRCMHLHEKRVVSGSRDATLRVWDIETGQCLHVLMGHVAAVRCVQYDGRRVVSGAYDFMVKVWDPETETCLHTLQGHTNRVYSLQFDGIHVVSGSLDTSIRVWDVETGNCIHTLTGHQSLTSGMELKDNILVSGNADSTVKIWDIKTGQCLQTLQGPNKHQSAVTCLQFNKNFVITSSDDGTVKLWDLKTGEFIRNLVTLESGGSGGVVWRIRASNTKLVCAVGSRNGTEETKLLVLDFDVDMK
MITF inh: human MITF inhibition, primary screen | AID 1259374 | inhibition, % at 2.6 µM | AlphaScreen MITF homodimerization, bead proximity signal | 650,000 tested, 0.91% active; in the data active means inhibition above about 50%;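 further: 0% = vehicle wells with protein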
MITF inh conf: human MITF inhibition, confirmation; shares compounds with MITF inh; AlphaScreen MITF homodimerization, biotin/His-MITF beads; inhibition, % at 2.6 µM; 4,700 tested, 16% active; AID 1259372;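 active means inhibition above a cutoff derived from the DMSO control wells, cut at about 28% in these data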;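 further: 0% = MITF dimer wells with DMSO only; inhibitors lower the bead chemiluminescence by keeping MITF from dimerizing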
AS interf DR: counter-screen: compounds optically interfering with AlphaScreen; shares compounds with MITF inh; AlphaScreen optical interference counterscreen, cell-free; IC50, µM; 480 tested, 6% active; AID 1259373; call rule not given here
AlphaScreen intf2: counter-screen: compounds optically interfering with AlphaScreen | AID 1259376 | LysRS AlphaScreen counterscreen, signal interference, triplicate | shares compounds with MITF inh | 4,700 tested, 7.6% active | inhibition, % at 2.6 µM;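 active means inhibition above a cutoff derived from the DMSO control wells, cut at about 30% in these data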
GPR151 conf act: human GPR151 activation, confirmation screen | shares compounds with GPR151 ag | GPR151 PathHunter beta-arrestin cells, luminescence, 90 min; % of EA-reagent control over plate median | activation, % at 11.2 µM | 6,700 tested, under 10 active;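 active means mean percent activation across replicates above the confirmation screen cutoff of 4.91%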
GPR119 ag: GPR119 activation, counter-screen for GPR151 activators. AID 1508611. shares compounds with GPR151 ag. activation, % at 11.2 µM. 6,700 tested, 0.3% active. GPR119 PathHunter beta-arrestin cells, luminescence, 90 min; 0 = compound-well median, 100 = enzyme-acceptor control;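 active means mean percent activation in the counterscreen above 29.09%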;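 further: counterscreen on off-target GPR119 to flag nonselective hits from the GPR151 activator screen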
The depositor's hits bear a star; / = no result given. Hits are enriched below; roughly 3.5% of the tested compounds scored in any of these assays.

SMILES	GPR151 ag	TEAD-YAP block	FBW7 activator	MITF inh	MITF inh conf	AlphaScreen intf2	GPR151 conf act	GPR119 ag	others
Cc1cccnc1NS(=O)(=O)c1cc(C(=O)O)c(Cl)cc1Cl	-1	2	0	4	/	/	/	/
CN(Cc1ccccc1)Cc1ccccn1	1	-4	0	54*	2	3	/	/
CCCCCCOC(=O)Nc1nnc(CCC)s1	12*	0	0	18	/	/	0	-5
COC(=O)N(C)c1nc2ccccc2s1	5.1*	-20	0	72*	-2	-7	0	-10
COc1ccc(/C=C2/SC(=S)N(N)C2=O)cc1OC	2	-11	0	8	/	/	/	/
OCCOCCNc1ncnc2ccc(I)cc12	5.4*	8	1	10	/	/	0	-4
Cc1ccc(NC(=O)c2cccc(F)c2F)cc1C	-5	-54	1	12	/	/	/	/
COc1ccc(Cl)cc1C(=O)N(C(C)C)C(C)C	2	1	0	0	/	/	/	/
Cc1ccc(NC(=O)C2CCN(S(C)(=O)=O)CC2)cc1	10*	12	0	5	/	/	0	-1
O=C(c1ccncc1)N1CCN(Cc2ccc(Br)cc2)CC1	10*	2	0	77*	6	22	1	16
CCC(Sc1nc2cc(OC)c(OC)cc2c(=O)n1CCc1ccc(Cl)cc1)C(=O)Nc1cccc(C)c1 (centres undefined)	4	5	0	-1	/	/	/	/
COc1ccc(/C=N\NC(=O)c2cnccn2)cc1OCc1ccccc1	5.8*	5	0	12	/	/	0	17
Cc1c(-c2ccncc2)cc2[nH]c(C3COc4ccccc4O3)nc2c1C (centres undefined)	3	-5	0	11	/	/	/	/
O=C(CN1C(=O)c2ccccc2C1=O)Nc1ccccc1N1CCOCC1	0	7	0	13	/	/	/	/
Cc1cccc(-c2nc(Nc3ccncn3)c3sccc3n2)n1	-1	/	/	/	/	/	/	/
CCc1c(C)nc(NC2CCN(C(=O)C3(c4ccc(OC)cc4)CC3)CC2)[nH]c1=O	0	6	0	-3	/	/	/	/
CSc1ccc(NC(=O)C2CC23CCN(Cc2coc4ccc(C)cc4c2=O)CC3)cc1 (centres undefined)	1	0	0	4	/	/	/	/
COCCNC(=O)c1ccc(C)nc1N1CCOCC1	-1	3	0	6	/	/	/	/
CC(C)(C)C(=O)NCC1Cc2cccc(-c3ccc(S(C)(=O)=O)cc3)c2O1 (centres undefined)	0	-7	0	18	/	/	/	/
Cc1ccc(/C=C/C(=O)NCc2ccccn2)o1	2	1	-1	61*	39*	19	/	/	AS interf DR=>6.5
COc1ccc(NC(=O)c2cnc(N3CCN(c4ncccn4)CC3)c3ccccc23)cc1OC	5.3*	50*	0	63*	-9	-4	0	30*
Cc1ccc(-n2c(=O)c3oc4ccccc4c3n(CC(N)=O)c2=O)cc1	5.5*	-4	0	54*	11	12	0	-5
O=C(CCSS(=O)(=O)O)N1CCc2ccccc21	0	-2	0	-3	/	/	/	/
Cc1ccccc1N1C(=O)NC(=O)/C(=C\C=C\c2ccccc2[N+](=O)[O-])C1=O	-2	-10	0	11	/	/	/	/
CC1CN(CCCOc2cc(Cl)ccc2Cl)CC(C)O1 (centres undefined)	8.0*	2	0	67*	2	15	0	-9
SMILES	GPR151 ag	TEAD-YAP block	FBW7 activator	MITF inh	MITF inh conf	AlphaScreen intf2	GPR151 conf act	GPR119 ag	others
Cc1ccc(CN(Cc2ccco2)C(=S)NCC(=O)N2CCc3ccccc32)cc1	3	-6	0	3	/	/	/	/
COc1ccccc1Nc1cc(N2CCCCCC2)c2nonc2c1[N+](=O)[O-]	1	9	0	-3	/	/	/	/
CCOC(=O)C1=C(C)NC2=C(C(=O)CC(c3ccc(OC)cc3)C2)C1c1ccccc1OC(C)C (centres undefined)	1	-5	0	17	/	/	/	/
Cc1cc(C)n(-c2nc3ccccc3nc2-n2nc(C)cc2C)n1	-1	-6	0	-2	/	/	/	/
O=C(NC1CCCCC1)N1CCN2C(=O)[C@@H]3CSCN3C(=O)[C@H]2C1	-1	14	0	76*	60*	-2	/	/	AS interf DR=>6.5
COc1ccc(S(=O)(=O)Nc2cccc(SC)c2)cc1C	0	3	0	10	/	/	/	/
C=CCOC(=O)C1=C(C)NC(C)=C(C(=O)OCC=C)C1c1cn(-c2ccccc2)nc1-c1ccc(Br)cc1	5.0*	-4	1	-7	/	/	0	8
O=C1N[C@@H](COCc2ccccc2)C(=O)N2CCN(C(=O)NCc3ccccc3)C[C@H]12	7.7*	6	0	75*	72*	-3	0	11	AS interf DR=>6.5
Clc1ccc(CN2CCN(Cc3ccccn3)CC2)cc1	-1	-29	0	63*	-6	0	/	/
Cc1cc(-c2ccccc2)nc(N2CCC(C(=O)NCc3cccs3)CC2)n1	10*	-7	0	-16	/	/	0	13
Cc1ccccc1CN1CCN(C2CCCC2)CC1	3	9	0	57*	-18	4	/	/
CCN1CCN(CCOc2ccc(C)cc2OC)CC1	5.8*	4	0	76*	15	19	0	-2
Cc1ccc(OCCOCCN2CCCCC2)c([N+](=O)[O-])c1	7.6*	4	0	77*	12	14	-1	-12
Cc1ccc(Nc2ncnc(N)c2[N+](=O)[O-])cc1Cl	9.1*	7	0	-4	/	/	0	1
Cc1ccc(N(CC(=O)Nc2ccccc2F)S(C)(=O)=O)cc1	1	3	0	-6	/	/	/	/
O=C(NNC(=S)Nc1ccc2c(c1)OCO2)c1ccccn1	-2	-47	-2	117*	96*	91*	/	/
COc1cc([N+](=O)[O-])cc(C=NCCNC(=O)c2nonc2N)c1O	0	-1	0	5	/	/	/	/
COc1ccccc1C(=O)Nc1nnc(-c2ccc(Br)cc2)s1	1	-8	0	-12	/	/	/	/
CCNc1nc(NCC)n2c(SCC(=O)c3ccc(OC)cc3)nnc2n1	1	-2	0	-6	/	/	/	/
CCn1c(C)cc(C=C2C(=O)c3ccccc3C2=O)c1C	8.2*	66*	0	-4	/	/	0	-26
CN(C)CCNCCCOc1ccccc1-c1ccccc1	1	-1	0	74*	2	22	/	/
